Measured values taken from PubChem BioAssay AID743461 (Broad Institute, 2014).
The other results are listed elsewhere or left out. Active and inactive are the calls of the source.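 The calls were made as follows: active = fitted dose curve reaching 40% activity at or below the highest valid dose tested; inconclusive = flat fit between 30% and 70%, or an unusable fit; inactive = the rest.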

Assay: inhibitors of PGC-1a-driven COX5a expression, dose response, cell-based, C2C12 myotubes, RT-qPCR, cherry-picked samples (AID 743461)
Conditions: C2C12 myotubes PGC-1a adenovirus, at 0.0285 µM

N#Cc1ccc(-c2ccc(C3[C@@H]4CN(S(=O)(=O)c5ccc(F)cc5)C[C@H]3N4)cc2)cc1 (stereo partly specified)
maximal activity: -35.2% (inactive)
